TRHR enhancer: allosteric enhancers of human TRH receptor; enhancement, % at 2 µM; P34981; actives 0.66% (n = 360,000); TRHR cells, fluo-8 calcium fluorescence, EC20 TRH enhancement; in the data active = enhancement above about 30%; also: 0% is about no effect
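Enhancer read-out: after compound pinning and an initial kinetic agonist-mode read, an EC20 of TRH (10 nM final) was injected and fluo-8 calcium signal (Ex 480/Em 530) followed at 1 s/cycle for 100 cycles in TRHR-expressing cells.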
D1 ag: agonists of human D1 dopamine receptor | HEK293 T-REx D1 cells, calcium flux, agonist mode | activation, % at 2 µM | actives 1% (n = 360,000); also: 0% is about no effect
Target sequence (P21728 whole entry, looked up): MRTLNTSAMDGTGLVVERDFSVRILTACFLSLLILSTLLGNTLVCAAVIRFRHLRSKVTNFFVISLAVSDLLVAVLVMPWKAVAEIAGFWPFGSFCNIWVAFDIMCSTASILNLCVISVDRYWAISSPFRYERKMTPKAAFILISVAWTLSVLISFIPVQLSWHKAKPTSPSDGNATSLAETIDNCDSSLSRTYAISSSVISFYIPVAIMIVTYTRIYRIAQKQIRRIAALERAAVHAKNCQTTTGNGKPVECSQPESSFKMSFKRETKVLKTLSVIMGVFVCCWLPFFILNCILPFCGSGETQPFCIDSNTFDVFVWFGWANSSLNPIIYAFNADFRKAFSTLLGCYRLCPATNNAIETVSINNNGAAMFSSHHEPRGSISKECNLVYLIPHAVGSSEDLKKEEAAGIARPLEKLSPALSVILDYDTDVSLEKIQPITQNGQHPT
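Tetracycline-induced HEK293 TREx D1 cells, force-coupled to calcium signalling, were dye-loaded with a no-wash calcium kit. Compound was pin-added after a 10 s baseline. Fluorescence was read kinetically at 1 cycle/s for 180 s, with calcium rises flagged as agonism.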
TRHR agonist: TRH receptor (human) agonism. P34981. TRHR cells, calcium flux fluo-8, FDSS agonist mode. activation, % at 2 µM. actives 0.18% (n = 360,000); also: 0% is about no effect
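Read-out: compound-evoked intracellular calcium rise in TRHR cells, fluo-8 dye, kinetic FDSS fluorescence at 1 s/cycle following a 10-cycle baseline. Cells cultured overnight before dye loading (30 min–1.5 h, RT).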
D1 antagonist: human D1 dopamine receptor antagonism | P21728 | HEK293 TREx D1 cells, calcium flux, dopamine EC80; stronger effect = lower value | activity change, negative = inhibition, % at 10 µM | actives 3.2% (n = 360,000); in the data active = activity change below about -30%; also: % is scaled to controls: 0 for no effect and ±100 for the full control effect
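Calcium flux readout: force-coupled, inducible Hek293 Trex D1 line, cells induced overnight at 30 C with tetracycline, dye-loaded 30–90 min at RT. Antagonism scored against EC80 dopamine challenge given 180 s after compound.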
D1 PAM: enhances dopamine response at the human D1 receptor | HEK293 TREx D1 cells, calcium flux, dopamine EC20 potentiation | potentiation, % at 10 µM | actives 0.036% (n = 360,000) | AID 504651; in the data active = potentiation above about 30%; also: 0% is about no effect
Active calls of the source: *. Most compounds without a hit are left out; they make up all but 4.7% or so of the library. Rule as the data show it, unless noted: active = activation above about 30%; inactive = the rest.

Results for Cc1cc(C)cc(N(CCC#N)C(=O)COC(=O)c2ccccc2SCC(=O)N2CCCC2)c1 ?
TRHR enhancer: 0; D1 ag: 6; TRHR agonist: 2; D1 antagonist: -34*; D1 PAM: -2

Results for CC(Cc1cccs1)NC(=S)Nc1ccc(F)cc1 (configuration not stated) ?
TRHR enhancer: -2; D1 ag: 19; TRHR agonist: 2; D1 antagonist: -44*; D1 PAM: -5

Results for CCOC(=O)c1ccc(NC(=O)Cn2cc3c(n2)CCC(C)C3)cc1 (configuration not stated) ?
TRHR enhancer: 2; D1 ag: -2; TRHR agonist: 0; D1 antagonist: -30*; D1 PAM: -3

What do the screens show for `COc1ccc(NC(=O)c2ccc(-c3ccccc3)cc2)cc1S(=O)(=O)N1CCOCC1`?
TRHR enhancer: -4; D1 ag: 6; TRHR agonist: 1; D1 antagonist: -30*; D1 PAM: -5

Results for COc1ccc(-c2ccc(=O)n(CC(=O)Nc3ccc(OC)c(OC)c3)n2)cc1 ?
TRHR enhancer: -1; D1 ag: 5; TRHR agonist: 0; D1 antagonist: -40*; D1 PAM: -1

How did N#C/C(=C\c1cc(Cl)c(OCc2ccc(Cl)cc2)c(Cl)c1)C(N)=O do in these assays?
TRHR enhancer: 5; D1 ag: 7; TRHR agonist: 1; D1 antagonist: -43*; D1 PAM: -14

Results for COc1ccc(NC(=O)Cn2c(SCc3cccc(Cl)c3)nc3ccncc32)c(OC)c1OC ?
TRHR enhancer: -4; D1 ag: 29; TRHR agonist: 0; D1 antagonist: -12; D1 PAM: -4

Results for O=C(CNC(=O)c1ccc(Br)o1)NNC(=O)c1ccc(Br)cc1 ?
TRHR enhancer: -13; D1 ag: 1; TRHR agonist: 0; D1 antagonist: 5; D1 PAM: -2

Results for COCCn1c(-c2ccccc2)nc2ccccc21 ?
TRHR enhancer: -2; D1 ag: 3; TRHR agonist: -1; D1 antagonist: -1; D1 PAM: 1

What do the screens show for `O=c1c2ccccc2sn1-c1ccc(F)cc1`?
TRHR enhancer: 19; D1 ag: 65*; TRHR agonist: 10; D1 antagonist: -44*; D1 PAM: -6

How did O=C(NCc1ccc2c(c1)OCO2)c1cccc(S(=O)(=O)N2CCCC2)c1 do in these assays?
TRHR enhancer: -1; D1 ag: 0; TRHR agonist: 0; D1 antagonist: 8; D1 PAM: -2

How did O=C(NCc1ccccc1Cl)c1ccc2c(c1)N(Cc1ccccc1)C(=O)c1ccccc1S2 do in these assays?
TRHR enhancer: 1; D1 ag: 1; TRHR agonist: 0; D1 antagonist: -8; D1 PAM: 2

How did O=[N+]([O-])c1ccc(/C=N/NC(=S)Nc2ccccc2F)o1 do in these assays?
TRHR enhancer: -1; D1 ag: 3; TRHR agonist: 0; D1 antagonist: -53*; D1 PAM: -4

How did O=C1C(=O)N(C2CCN(S(=O)(=O)c3ccc(F)cc3)CC2)CCN1Cc1ccccc1 do in these assays?
TRHR enhancer: -2; D1 ag: 3; TRHR agonist: 0; D1 antagonist: 24; D1 PAM: 0

How did CN(C)CCCN(C(=O)COc1ccccc1)c1nc2cc3c(cc2s1)OCO3 do in these assays?
TRHR enhancer: 3; D1 ag: 36*; TRHR agonist: 2; D1 antagonist: -29; D1 PAM: -2

Results for CC[C@@H]1C=C(C)C[C@H](C)C[C@H](OC)[C@H]2O[C@@](O)(C(=O)C(=O)N3CCCC[C@H]3C(=O)O[C@H](/C(C)=C/[C@@H]3CC[C@@H](O)[C@H](OC)C3)[C@H](C)[C@@H](O)CC1=O)[C@H](C)C[C@@H]2OC ?
TRHR enhancer: -11; D1 ag: 32*; TRHR agonist: 1; D1 antagonist: -4; D1 PAM: -1

How did CCc1ccccc1NC(=O)C1CCN(C2=NS(=O)(=O)C(c3ccc(C)c(C)c3)=C2C)CC1 do in these assays?
TRHR enhancer: 0; D1 ag: 5; TRHR agonist: 0; D1 antagonist: 7; D1 PAM: -7

How did CCOC(=O)COc1ccc(CC)cc1C(=O)c1ccn2nc(-c3ccccc3)cc2n1 do in these assays?
TRHR enhancer: 1; D1 ag: 0; TRHR agonist: -1; D1 antagonist: 6; D1 PAM: -4

What do the screens show for `COc1ccc(CNC(=O)CN2N=C(c3ccccc3)CCC2=O)c(OC)c1`?
TRHR enhancer: -9; D1 ag: -3; TRHR agonist: -1; D1 antagonist: -11; D1 PAM: 0
